Measured values taken from PubChem BioAssay.
Activity calls are given as the source filed them.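 How the source made its calls: active means viability loss from added drug above about 55%, and viability with drug at most 40%, in both replicates (limit read from the data, passing the limit was not always enough); inconclusive means both conditions met in only one replicate; inactive means neither replicate meets both conditions.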

test: MRP1 drug-resistance reversers in H69AR cells – cell-based, doxorubicin co-treatment, pilot screen (AID 601); details: H69AR cells + 2 uM doxorubicin, CellTiter-Glo, 72 h; at 10 µM; stronger effect = higher value

| Structure (SMILES) | differential viability (reversal) |
| --- | --- |
| COc1cccc(C(=O)n2cnnc2N)c1OC | 6.76% (inactive) |
| O=C(Cn1c(=O)n(Cc2ccc3c(c2)OCO3)c(=O)c2ccccc21)N1CCCc2ccccc21 | 3.96% (inactive) |
| CC(C)[C@H](NC(=O)NC1CCCC1)C(=O)O | 15.2% (inactive) |
| COc1ccc(-c2cc3n(n2)CCc2nc4ccccc4n2-3)cc1 | 6.67% (inactive) |
| CCc1nc2scc(-c3ccccc3)c2c(=O)n1N | -8.11% (inactive) |
| O=S(=O)(Nc1cccc2ncccc12)c1cccs1 | 0.345% (inactive) |
| O=C(O)c1cccc(CN2C(=O)SC(Nc3ccccc3)C2=O)c1 (centres undefined) | 8.78% (inactive) |
| Cc1nc2ccc(N3C(=O)CCC3=O)cc2[nH]1 | 7.96% (inactive) |
| COCCn1nnnc1C(c1ccc(OC)cc1)N1CCN(c2ccccc2F)CC1 (centres undefined) | 9.91% (inactive) |
| O=S(=O)(c1ccc2nc(Cc3cccc(C(F)(F)F)c3)[nH]c2c1)N1CCOCC1 | 3.53% (inactive) |
| Cc1nnc(SCC(=O)N(C(C)C)C(C)C)nc1C | 10.3% (inactive) |
| O=C(NC1CCCCC1)C1CC(O)CN1C(=O)OCc1ccccc1 (centres undefined) | 9.51% (inactive) |
| CCOC(=O)c1ccc(CC2S/C(=C(\C#N)C(C)=O)NC2=O)cc1 (centres undefined) | -4.15% (inactive) |
| COc1ccc(C2CC(=O)C(C=NCCN3CCOCC3)=C(O)C2)cc1 (centres undefined) | 2.73% (inactive) |
| CN1C(=O)CCC1(O)c1ccccc1 (centres undefined) | 0.975% (inactive) |
| O=c1[nH]c(/C(=N\O)c2ccccc2)no1 | 32.5% (inactive) |
| COC(=O)C1=C(N)Oc2cc(C)[nH]c(=O)c2C1c1ccncc1 (centres undefined) | 7.35% (inactive) |
| O=C(c1cc(S(=O)(=O)N2CCOCC2)ccc1F)N1CCCc2ccccc21 | -3.44% (inactive) |
| CCc1nc(C)c(C#N)c2cc(OC)c(OC)cc12 | 8.46% (inactive) |
| COc1ccc2c(c1OC)C(=O)N(c1ccc3c(c1)CCC3)C2=O | 12.6% (inactive) |
| COc1cc(CC(=O)NCc2ccc3c(c2)OCO3)cc(OC)c1OC | 9.63% (inactive) |
| COc1ccc(CCNC(=O)c2ccc(N3CCCC3=O)cc2)cc1OC | 12.3% (inactive) |
| COc1ccccc1NC(=O)c1ccc(COc2ccccc2OC)o1 | 5.99% (inactive) |
| COc1ccc(NC(=O)CSC2=C(C#N)C(c3ccco3)C3=C(CCCC3=O)N2)c(OC)c1 (centres undefined) | 4.23% (inactive) |

same assay, conditions: H69AR cells + 2 uM doxorubicin, CellTiter-Glo, 72 h; measured here: viability with 2 uM doxorubicin; at 10 µM; stronger effect = lower value

| Structure (SMILES) | viability |
| --- | --- |
| CCc1nnc(NC(=O)c2ccc(COc3ccc(C)cc3)o2)s1 | 111% |
| CC(C)Cn1c(CN2CCN(c3ccccc3F)CC2)nc2c1c(=O)[nH]c(=O)n2C | 84.8% |
| O=C(CN(c1ccc(F)cc1)S(=O)(=O)c1ccc2c(c1)OCCO2)Nc1ccc2c(c1)OCO2 | 95.2% |
| CC1(C)Cc2noc(N)c2C(C)(C)N1O | 80.8% |
| COC(=O)CCn1nnc(-c2cccs2)n1 | 97.4% |
| CCOc1ccc(N(C(C)=O)C2C=CS(=O)(=O)C2)cc1 (centres undefined) | 92.4% |
| CS(=O)(=O)N1CCCC(C(=O)NCCCN2CCC(Cc3ccccc3)CC2)C1 (centres undefined) | 103% |
| Cn1c(=O)cc(OCC(=O)NCCCN2CCN(c3cccc(Cl)c3)CC2)c2ccccc21 | 65.1% |
| CCC(C)NC(=O)c1ccccc1NC(=O)C(C)N(c1ccccc1)S(C)(=O)=O (centres undefined) | 102% |
| COc1ccc2nc3oc(C(=O)NC4CCN(Cc5ccccc5)CC4)cc3cc2c1 | 80.9% |
| Cc1c(Cl)cccc1N1C(=O)c2ccccc2C1=O | 108% |
| O=C(NC1CCCC1)C(c1ccco1)N(Cc1ccccc1)C(=O)c1csnn1 (centres undefined) | 95.9% |
| O=C(O)Cn1cc(C(=O)c2ccco2)c2ccccc21 | 90.3% |
| CC(C)(C)Cc1nc(-c2ccccn2)no1 | 92.9% |
| COCC(=O)N(Cc1ccc(OC)cc1)Cc1nc2ccccc2c(=O)[nH]1 | 100% |
| CCCN1C(=O)SC(CC(=O)Nc2ccc(Br)cc2)C1=O (centres undefined) | 91.2% |
| COc1cccc(C(=O)n2cnnc2N)c1OC | 83.1% |
| O=C(Cn1c(=O)n(Cc2ccc3c(c2)OCO3)c(=O)c2ccccc21)N1CCCc2ccccc21 | 78.3% |
| CC(C)[C@H](NC(=O)NC1CCCC1)C(=O)O | 89% |
| COc1ccc(-c2cc3n(n2)CCc2nc4ccccc4n2-3)cc1 | 86.7% |

| Structure (SMILES) | viability |
| --- | --- |
| CCc1nc2scc(-c3ccccc3)c2c(=O)n1N | 96.5% |
| O=S(=O)(Nc1cccc2ncccc12)c1cccs1 | 1.37% |
| O=C(O)c1cccc(CN2C(=O)SC(Nc3ccccc3)C2=O)c1 (centres undefined) | 94% |
| Cc1nc2ccc(N3C(=O)CCC3=O)cc2[nH]1 | 95.2% |
| COCCn1nnnc1C(c1ccc(OC)cc1)N1CCN(c2ccccc2F)CC1 (centres undefined) | 79.8% |
| O=S(=O)(c1ccc2nc(Cc3cccc(C(F)(F)F)c3)[nH]c2c1)N1CCOCC1 | 79.4% |
| Cc1nnc(SCC(=O)N(C(C)C)C(C)C)nc1C | 93.2% |
| O=C(NC1CCCCC1)C1CC(O)CN1C(=O)OCc1ccccc1 (centres undefined) | 83.9% |
| CCOC(=O)c1ccc(CC2S/C(=C(\C#N)C(C)=O)NC2=O)cc1 (centres undefined) | 93.7% |
| COc1ccc(C2CC(=O)C(C=NCCN3CCOCC3)=C(O)C2)cc1 (centres undefined) | 95.8% |
| CN1C(=O)CCC1(O)c1ccccc1 (centres undefined) | 91.3% |
| O=c1[nH]c(/C(=N\O)c2ccccc2)no1 | 40.7% |
| COC(=O)C1=C(N)Oc2cc(C)[nH]c(=O)c2C1c1ccncc1 (centres undefined) | 87.3% |
| O=C(c1cc(S(=O)(=O)N2CCOCC2)ccc1F)N1CCCc2ccccc21 | 94.3% |
| CCc1nc(C)c(C#N)c2cc(OC)c(OC)cc12 | 74% |
| COc1ccc2c(c1OC)C(=O)N(c1ccc3c(c1)CCC3)C2=O | 94.9% |
| COc1cc(CC(=O)NCc2ccc3c(c2)OCO3)cc(OC)c1OC | 86.2% |
| COc1ccc(CCNC(=O)c2ccc(N3CCCC3=O)cc2)cc1OC | 79.8% |
| COc1ccccc1NC(=O)c1ccc(COc2ccccc2OC)o1 | 91.3% |
| COc1ccc(NC(=O)CSC2=C(C#N)C(c3ccco3)C3=C(CCCC3=O)N2)c(OC)c1 (centres undefined) | 68.8% |
